Drawing on PubChem BioAssay (NCI), this text covers growth for 7 compounds.

Each structure is given as a SMILES string. The panel holds about 83,000 compounds, 20% with a hit somewhere; the sample as a whole holds those more often.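 How to read the values: 0–100, growth inhibition (40 = 60% inhibited); 0, no net growth; -100 to 0, cell death (-40 = 40% of starting cells died; -100 = all dead).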 Unmarked numbers belong to inactive results. Activity calls are given as the source filed them. Rule for the calls: active = growth percent below 10; inactive = the rest.

Some test systems named below: DU-145 prostate; K-562 leukemia; MALME-3M melanoma; MDA-MB-231 breast; RXF 393 renal; SF-268 CNS; SF-295 CNS; SF-539 CNS; UACC-257 melanoma; M14 melanoma; HCT-15 colon; HT29 colon; SNB-75 CNS; SNB-19 CNS; U251 CNS; PC-3 prostate; SK-MEL-5 melanoma; UACC-62 melanoma; LOX IMVI melanoma; SK-MEL-28 melanoma.
Assay in all cases: NCI-60 one-dose screen, 48 h (100 = growth as untreated, 0 = no growth, -100 = all killed)
Conditions in all cases: 10 µM unless noted

Regarding `O=C(O)/C=C/C(=O)Nc1cccc(Cn2nnc3cc(Cl)c(Cl)cc32)c1`, the growth was 119% with DU-145 prostate; 91.3% with K-562 leukemia; 97.5% with MALME-3M melanoma; 106% with MDA-MB-231 breast; 93.2% in the experiment on RXF 393 renal; 98.5% in the experiment on SF-268 CNS. The growth with SF-295 CNS is 97%; with SF-539 CNS, 101%; with UACC-257 melanoma, 97.1%; in the experiment with M14 melanoma, 102%; with HCT-15 colon, 95.3%; with HT29 colon it was 110%. The growth in the experiment on SNB-75 CNS is 86.4%; with SNB-19 CNS, 100%; in the experiment on U251 CNS, 103%; in the experiment on PC-3 prostate, 102%; with SK-MEL-5 melanoma, 99.1%; with UACC-62 melanoma, 97.6%. For the same compound, the growth was 97.3% in the experiment with LOX IMVI melanoma and 106% in the experiment with SK-MEL-28 melanoma.

For the compound `COc1ccc(N2CCN(C(=O)c3sc4nc(C)c(Br)c(C)c4c3N)CC2)cc1`, the growth is 104% with DU-145 prostate; 97.3% with K-562 leukemia; -12.3% (active) in the experiment on MALME-3M melanoma; 84.2% with MDA-MB-231 breast; 116% in the experiment on RXF 393 renal; 89.1% with SF-268 CNS. The growth was 95.6% with SF-295 CNS; 91.8% in the experiment on SF-539 CNS; 99.7% with UACC-257 melanoma; 99.3% with M14 melanoma; 102% with HCT-15 colon; 102% with HT29 colon. Besides, the growth is 76.6% in the experiment with SNB-75 CNS; 98.9% with SNB-19 CNS; 87.4% in the experiment with U251 CNS; 81.9% with PC-3 prostate; 93.4% with SK-MEL-5 melanoma; 89.2% in the experiment with UACC-62 melanoma. Also, the growth in the experiment on LOX IMVI melanoma was 93%; in the experiment on SK-MEL-28 melanoma, 104%.

Regarding `C#CC#CC#CC#CC#CC#CC#CC#CCC1OC[C@H](COC(=O)O[C@@H](C(=O)O[C@H]2C[C@@]3(O)[C@@H](OC(=O)c4ccccc4)[C@@H]4[C@]5(OC(C)=O)CO[C@@H]5C[C@H](O)[C@@]4(C)C(=O)[C@H](OC(C)=O)C(=C2C)C3(C)C)[C@@H](NC(=O)c2ccccc2)c2ccccc2)O1` (stereo not given in full), the growth is 17.3% with DU-145 prostate; 15.5% in the experiment with K-562 leukemia; 47.2% with MALME-3M melanoma; 35.3% in the experiment on MDA-MB-231 breast; -2.06% (active) with RXF 393 renal; 45.9% in the experiment on SF-268 CNS. The growth was 15.2% in the experiment with SF-295 CNS; 8.47% (active) with SF-539 CNS; 64.9% with UACC-257 melanoma; 1.84% (active) with M14 melanoma; 88% with HCT-15 colon; 7.52% (active) in the experiment with HT29 colon. The growth in the experiment with SNB-75 CNS was 7.72% (active); in the experiment with SNB-19 CNS it was 27.9%; in the experiment with U251 CNS it was 26.2%; in the experiment with PC-3 prostate, 23.2%; with SK-MEL-5 melanoma, 31.6%; in the experiment on UACC-62 melanoma, 28.3%. Further, the growth is 29.6% with LOX IMVI melanoma and 53.6% in the experiment on SK-MEL-28 melanoma.

On to `C[C@]1(O)CC(=O)[C@]2(O)C3=C(C=C[C@]2(O)C1)C(=O)c1c(O)cccc1C3=O`, for which the growth is -82.3% (active) in the experiment on DU-145 prostate; 5.36% (active) in the experiment on K-562 leukemia; -96.7% (active) in the experiment with MALME-3M melanoma; 30.2% with MDA-MB-231 breast; -85.3% (active) in the experiment on RXF 393 renal; 85.4% in the experiment with SF-268 CNS. Moreover, the growth in the experiment on SF-295 CNS was 89.8%; in the experiment on SF-539 CNS it was 82.4%; with UACC-257 melanoma it was 77.3%; with M14 melanoma, -24.8% (active); in the experiment on HCT-15 colon, -45.5% (active); in the experiment with HT29 colon it was 3.93% (active). In addition, the growth is 20% with SNB-75 CNS; 101% in the experiment with SNB-19 CNS; 72.4% in the experiment on U251 CNS; 72.8% in the experiment on PC-3 prostate; -53.7% (active) in the experiment on SK-MEL-5 melanoma; 16.5% with UACC-62 melanoma. Also, the growth in the experiment with LOX IMVI melanoma was -51.5% (active); with SK-MEL-28 melanoma it was -37.4% (active).

Turning to `COc1ccc(C(O)c2cc3c(N)c(C(=O)Nc4cccc(Cl)c4C)sc3nc2C)cc1` (stereo not given), the growth is 3.08% (active) in the experiment on DU-145 prostate; 6.61% (active) with K-562 leukemia; 41.7% in the experiment on MALME-3M melanoma; 1.27% (active) with MDA-MB-231 breast; 33.7% in the experiment with RXF 393 renal; 13.2% in the experiment with SF-268 CNS. In addition, the growth in the experiment with SF-295 CNS was 17.4%; in the experiment on SF-539 CNS, -4.61% (active); in the experiment with UACC-257 melanoma it was 44.1%; in the experiment on M14 melanoma, 7.3% (active); in the experiment on HCT-15 colon, 10.8%; with HT29 colon, -7.84% (active). Besides, the growth with SNB-75 CNS was -11.4% (active); in the experiment on SNB-19 CNS, 39%; with U251 CNS, 11.1%; with PC-3 prostate it was 16.7%; in the experiment with SK-MEL-5 melanoma it was -53.7% (active); in the experiment on UACC-62 melanoma, 24.6%. In addition, the growth in the experiment on LOX IMVI melanoma was 22%; in the experiment with SK-MEL-28 melanoma, 57.7%.

Consider `O=C(NC(Cc1nnc2n(Cc3ccccc3)c(=O)c3c4c(sc3n12)CCCC4)c1ccccc1)c1ccccc1` (stereo not given), for which the growth in the experiment on DU-145 prostate was 115%; in the experiment with K-562 leukemia, 91%; with MALME-3M melanoma, 103%; in the experiment on MDA-MB-231 breast, 94%; in the experiment with RXF 393 renal it was 79.4%; with SF-268 CNS, 89.5%. Moreover, the growth is 108% in the experiment on SF-295 CNS; 111% in the experiment with SF-539 CNS; 101% in the experiment with UACC-257 melanoma; 86.9% with M14 melanoma; 138% in the experiment on HCT-15 colon; 106% in the experiment on HT29 colon. In addition, the growth is 81.3% in the experiment on SNB-75 CNS; 99.1% in the experiment on SNB-19 CNS; 111% in the experiment with U251 CNS; 96.7% in the experiment with PC-3 prostate; 96.1% in the experiment with SK-MEL-5 melanoma; 85.9% with UACC-62 melanoma. In addition, the growth with LOX IMVI melanoma is 109%; in the experiment on SK-MEL-28 melanoma, 110%.

As for `N#Cc1c(-c2ccccc2)nc(SCC(O)CN2CCOCC2)nc1N1CCOCC1` (stereo not given), the growth in the experiment with DU-145 prostate is 61.7%; in the experiment on K-562 leukemia, 90%; in the experiment on MALME-3M melanoma, 23.1%; with MDA-MB-231 breast, 77.3%; in the experiment with RXF 393 renal, 72.5%; with SF-268 CNS it was 62.3%. Also, the growth with SF-295 CNS was 43.6%; in the experiment with SF-539 CNS, 56.6%; in the experiment on UACC-257 melanoma, 17.1%; in the experiment with M14 melanoma it was 59.9%; in the experiment with HCT-15 colon, 80.1%; in the experiment with HT29 colon, 68.5%. The growth is -4.63% (active) in the experiment on SNB-75 CNS; 65.8% with SNB-19 CNS; 81.4% with U251 CNS; 56.5% in the experiment on PC-3 prostate; 66.6% in the experiment with SK-MEL-5 melanoma; 42.9% in the experiment on UACC-62 melanoma. Also, the figures for the growth in the experiment with LOX IMVI melanoma and with SK-MEL-28 melanoma were 78% and 59.9%, respectively.
